# The supplement of paper PMC6555819
# System: VDR:RXRa (NR concentration 270 nM, RXRa partner concentration 90 nM)
# Experiment: PBM binding z-score (relative to random genomic background probes); higher = stronger binding; sequences stand for … in GC…GCGATTGACAGCGTAGAATGAAGG
# Experimental: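 Protein-binding microarray (Agilent 4x180K custom design, double-stranded 60-nt probes: 5' GC cap, 34-nt variable region, 24-nt constant primer region; full probe sequence given). Purified or IVT nuclear receptor:RXRα heterodimers (3:1 NR:RXRα, mostly 270:90 nM) or homodimers were incubated for 1 h in PBS with 2% milk and no ligand, then detected with Alexa488 antibodies. Fluorescence from o1-orientation probes (~5 replicates averaged) was converted to z-scores against 500 random hg19 background probes. Variable regions are seed direct-repeat (DR0–DR5) sites, all their single-nucleotide variants and half-site ablations.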
row,Sequence,PBM binding z-score
1,TCTGCTACGTCAACGATGGTCAGCTAATCTGCTA,-0.548
2,CTCGAAAGGTCGTGCTCAGGGGAGTATACCAAAC,3.14
3,TTACCAAGGTGGAAGGTCGTTGATGCACGCCTTG,0.464
4,TGTCAAGGTTCAAAGGTAACGTAAGTATCCACAC,4.59
5,CACGAAAGGTCGGTTGAGGTGAGTATACGGATAA,2.37
6,CACACTAGGTCACCGGAAGGTCAAAGTCCGCATG,5.97
7,GCAGACAGGTGAAACGCAGATAACTCAGGGTGGC,-0.407
8,TAGCCTAGGTCATTCAGGGTCCAGTATAGAAAGC,4.41
9,AGAATGAGGTTAAGATCAGGGAGACAGAATACAT,1.24
10,CGAACTAGGTCATCCAGGACAGGGAATACATTGA,4.1
11,TGCCAAAGTTCAAAGGTAACGTAAGTATCCACAC,4.97
12,CCTCGGAGGAAAACAGGAGGTCAGAGCTGCCAGA,1.28
13,ATCAAAAGGTCGTGAGGTGAGTATACAGAAAGGC,3.92
14,TCGAGTAGGTTAGGGGCATTCATAATGGCGTCGA,0.655
15,CGTCCAAGGTCAGTAGGTCAGTGAAAGCGACGTG,3.29
16,TCTTGTAGATCAAAGGTTTAGAAAGCCGAAGCCT,0.314
17,CCTACTGGGCCATTCACAGGTCATTGATCATATG,1.72
18,GCTGGTAGATCAAGGTTAAGAAAGACTAAGCTAA,0.201
19,CCTACTCGGCCAAAGGTCATTGATTCCAATGCTC,4.8
20,TAGCCTATGTCATTGGGCCAGTATAGTACGCATC,-0.316

row,Sequence,PBM binding z-score
1,CAAACTAGGTCACAGAGATCAAAGTCCGTGCGTA,4.39
2,CGAACTAGGTCAAGGACAGTGAATCTCCGCACGC,1.32
3,TGTACAGGGTCAAAGGCCAGAGTACGAATGTCGA,4.59
4,CCGACTGGGGCATAACGTTACCATAAGCCAGCCC,-0.52
5,CAAACTAGTTCACGAAAGGTCAAAGTCGAATGAC,6.33
6,ATCTCTAGGTAAAAGTGCAGTGAATCCCGAGGAT,0.00627
7,CCTAGCAGGCCAGGGTCACGCAAGCATTTCGCTT,3.95
8,CGAACTAGGTCATTGACAGGACAGTAAATAGTAA,2.34
9,CCTTGCGGGTCACTCCAGGTTATAGCATCGGAGT,3.51
10,CCTAGTTGGACAAGGTCACACACGCTATAGGTAC,4.08
11,CCGACTGGGGCAAAGATTACCATACTCAGTACGA,-0.618
12,CGTCCAATGTCAATGCTAGGTCAGTGAAAGCATT,0.803
13,CCTAGTTGGTCAGGAGGTCACCCACCGGATATGA,3.66
14,CCTTACGCGTCAAGGTTATAGCACGGGTGGTACG,0.442
15,CCTACTGGGCCGAAGGTCATTGATTCCAATGCTC,2.51
16,GTACCAAGGTGAATAGGTCGGTGATGAGTAGGCG,0.312
17,TCGAGTAGGTTAGGGGCATTCACAATGGCGTCGA,0.522
18,CGAACTATGTCATCCAGGACAGTGAATACATTGA,1.05
19,TTATATAGGTAAATGCTAGGTGAAAGTCCGATCT,0.639
20,CCTAGTTGGTCAAGGTCACACACGCTATAGGTAC,4.26
